Source: ChEMBL document CHEMBL3988442, “University of Dundee, Small-Polar-MMV Screening Library” (2021)
Among all 48,000 compounds or so, about 13,000 (27%) showed an effect of 50% or more. The list shows a part of the results.

Test system: Wolbachia pipientis
Assay: Anti-Wolbachia Cell-Based Screen
Assay type: functional
Parameters: scale not given: in the data most compounds retested in dose-response had high values
Details: 5 µM

SMILES	Percent Effect [%]
COCCCSc1ccc(NCc2scnc2C)cc1	-22.23
C=C(C)CNc1nc(CS(=O)(=O)c2ccccc2)cs1	-10.96
COc1cc(N2C[C@H]3CN(CC(=O)N(C)C)C(=O)[C@H]3C2)ncn1	-6.391
CSCCCN1C[C@H]2CC[C@@H]1CN(Cc1[nH]cnc1C)C2	27.65
Cc1ccsc1CN(CCN(C)C)C(=O)c1cc2ccccc2[nH]1	-9.122
Cc1nc2n(n1)CC(NCc1nc3ccccc3o1)CC2 (stereo not given)	12.54
CCOC(=O)c1c(NC(=O)CN2CCN(C(C)=O)CC2)sc(C)c1C	112.4
CC[C@H](C)Nc1ncc(-c2ccn(C3CCN(C(C)=O)CC3)n2)cn1	95.97
CC(C)(C)OCCN(Cc1cccc(O)c1)C1CCC(O)CC1 (stereo not given)	-0.1894
O=C(CSc1ccccn1)N1C[C@H]2CC[C@@H]1CN(Cc1cscn1)C2	3.579
O=C(C1CC1)N1CC[C@H]2[C@@H]1CCC(=O)N2c1ccccc1	23.82
CN(C)CCN1CCOCC2(CCCN(C(=O)c3ccccc3)C2)C1.O=C(O)C(F)(F)F.O=C(O)C(F)(F)F (stereo not given)	-4.449
CC(=O)Nc1nc(C)c(S(=O)(=O)NCCc2cccnc2)s1	82
O=S(=O)(c1ccccc1)N1C[C@@H]2COC[C@]2(COCC2CC2)C1	4.427
CSc1nnc(CC2CCN(C(=O)Cc3ccncc3)CC2)n1C	-0.6807
Cc1cc(CN(CC(N)=O)CC(C)C)no1	-21.97
Cc1nc(CN2CCCC(NCc3cccc4ccccc34)C2)no1 (stereo not given)	107.2
O=C(c1ccnnc1)N1CCc2ncnc(C3CCOC3)c2CC1 (stereo not given)	-19.12
COc1ccc(-n2cnnc2SCCC#N)cn1	-2.783
CC(=O)N1CCC(CCNC(C)c2cc(F)cc(F)c2)CC1 (stereo not given)	-11.21
Cc1ccc(CC(=O)N2CCn3cc(Cn4cncn4)nc3C2)cc1	8.244
O=C(c1cc(C2CC2)nc2onc(-c3ccccc3)c12)N1CCOCC1	3.139
CN1CCOC(CNC(=O)CCCOc2ccccc2F)C1 (stereo not given)	-10.92
CC(=O)N1CCCC1c1ccc(Br)cn1 (stereo not given)	103.5
CC(C)Oc1ccc(CN2CCCC(N3CCOCC3)C2)cc1CO (stereo not given)	-0.1551

SMILES	Percent Effect [%]
CN(Cc1cnn(C)c1)c1nccc(-c2cc(C(=O)O)ccn2)n1	109.1
CN1C(Cn2cccn2)C[C@@H]2CN(C(=O)c3cccc(C#N)c3)CC[C@@H]21.O=C(O)C(F)(F)F.O=C(O)C(F)(F)F (stereo not given in full)	118.1
FC(F)(F)CCc1ncnn1-c1ccc2c(c1)OCO2	-6.748
CCC1CN(C(=O)Nc2cnc3c(cnn3C(C)C)c2)CCO1 (stereo not given)	6.429
Cc1c(Br)cccc1NC(=O)N(C)CCO	-1.587
CC(C)Nc1cc(N2CCN(Cc3ccccc3)C(CCO)C2)ncn1 (stereo not given)	10.47
CCC(NCc1ccccc1Cl)c1ccccc1OCC(=O)NC (stereo not given)	-10.16
CCc1cc(CNC(=O)N2Cc3ccccc3N(C)CC2C)[nH]n1 (stereo not given)	5.505
COc1cc(C(=O)N2CCC(Nc3cccnc3)CC2)ccc1C	66.95
C[S+]([O-])c1ccc(NC(=O)CC2=CCCCC2)cc1 (stereo not given)	-2.422
COCc1cc(N(Cc2ccsc2)C2CC2)n2ncnc2n1	-20.66
COc1cccc(S(=O)(=O)CCN2CCN(CCO)CC2)c1	9.306
Cc1cc(C)n(Cc2ccc(-c3noc(C(=O)NC[C@@H](C)O)n3)cc2)n1	107.8
COC1CCCN(C(=O)NCCCF)C1 (stereo not given)	5.737
Cn1c(=O)c2cc(C(=O)NCCOCC(F)(F)F)ccc2n(C)c1=O	109.9
N#Cc1c(N)nc2c(c1C1CCOC1)CCc1cc(O)ccc1-2 (stereo not given)	95.46
CCn1nc2c(cc1=O)CN(Cc1nc(CCOC)no1)CC2	-7.437
CC1CCc2nc(O)c(C(=O)NCc3cccc(F)c3)cc2C1 (stereo not given)	-1.382
CCn1cnnc1C1CCCN(C(=O)COc2ccc(Cl)cc2)C1 (stereo not given)	6.691
Cc1nnn2c1COC(CNCc1ccccn1)C2.O=C(O)C(F)(F)F (stereo not given)	-4.028
CC(C)(C)c1ncc2c(n1)CN(C(=O)c1ccc3[nH]cnc3c1)C2	-16.99
CC(NCCc1nccn1Cc1ccccc1)c1cccs1 (stereo not given)	7.205
Cc1ccc(C(=O)NCC2Cc3ccccc3O2)cc1S(C)(=O)=O (stereo not given)	-52.49
CC(Sc1nc(N)cc(N)n1)c1nc(C(C)(C)C)no1 (stereo not given)	6.059
CCc1nc(C2CCCN(C(=O)c3cccc4c3ccn4C)C2)no1 (stereo not given)	-5.539

SMILES	Percent Effect [%]
CCCC(NC(=O)c1ccccn1)c1nnc2ccccn12 (stereo not given)	4.889
CCO[C@H]1CC[C@H]2[C@H]1OCCN2C(=O)CC1=CCCCC1	80.53
CCc1nc(C(=O)N2CCN(Cc3ccc(Cl)cc3)CC2)c[nH]1	7.187
Cc1noc(C)c1CN1C[C@@H]2CCCO[C@@H]2[C@H](Nc2ccccn2)C1.O=C(O)C(F)(F)F.O=C(O)C(F)(F)F	91.6
Cc1ccc2nc(C(=O)N3CCC(CCn4cccn4)CC3)cn2c1	-8.837
CNc1cc(-c2ccncc2)ncn1	104.2
NCC(=O)N1CCC2(CC1)CN(C(=O)Cc1ccc(Cl)cc1)CCO2	111
CC(C1CC1)N(CC(=O)NC(=O)NC1CC1)C1CC1 (stereo not given)	-6.692
CCc1ncc(CN(C)C2CCN(c3sccc3C#N)C2=O)s1 (stereo not given)	0.715
COc1ccc(NC(=O)c2cnc(N(C)C3CCCCC3)nc2N)cc1	-20.25
CCC(CC)C(=O)NS(=O)(=O)c1ccc(C#N)cc1C(F)(F)F	103.7
O=c1[nH]c(NCc2cccc(OC(F)F)c2)nc2c1CCNC2	-5.963
CCC(=O)N1CCN(C(=O)c2ccc(COC)o2)[C@H]2CS(=O)(=O)C[C@H]21	2.835
Cc1ccc(-c2nn3c(nc2=O)-c2ccccc2NC3C(=O)O)cc1C (stereo not given)	-8.788
CN(C)Cc1cn(CC2CCCN(c3nccc4occc34)C2)nn1 (stereo not given)	-7.203
CNc1cccc(CC2COCCN(C(=O)c3cccnc3)C2)n1 (stereo not given)	118.9
CCc1nnc(CN(C)Cc2nc(-c3ccccc3Cl)oc2C)o1	-2.214
CCOC(=O)N1CCC(NCC2CCN(c3cnn(C)c(=O)c3)C2)CC1 (stereo not given)	-6.682
CC(C)c1ccn(C2(C(=O)O)CCN(c3ccncc3F)CC2)n1	-3.994
CSC(C)(C)CNC(=O)NCC[S+]([O-])c1ccccc1 (stereo not given)	5.192
CCn1cc(CN2CCCCC2CCn2ccnc2C)cc1C#N (stereo not given)	-5.966
COc1ccc(-c2nccc(C3CCCN3C)n2)cc1 (stereo not given)	122.9
CN(C)S(=O)(=O)NCc1cccnc1Oc1ccccc1	-16.22
Cc1nonc1CN(C)Cc1c[nH]nc1-c1ccc(F)cc1F	1.804
O=S(=O)(Cc1nc(C2CC2)no1)c1ccccc1F	-2.004

SMILES	Percent Effect [%]
COc1ncccc1NC(=O)NC(C)(C)c1ncc(C)s1	4.256
CCN(CC)CCNC(=O)c1cnc(-c2ccccc2)nc1	14.16
CC(C)c1nc(CN(C)Cc2ncccc2C(=O)O)cs1	-6.183
CCn1nc2c(cc1=O)CN(CC1CCCCO1)CC2 (stereo not given)	-5.782
CC(C)CN1C(=O)CO[C@@H]2CN(C(=O)N3CCOCC3)C[C@H]21	-11.7
Cc1ccc(-c2ncc(CNc3cnccc3CO)s2)o1	8.317
CCCN1CCCC2(CCN(S(=O)(=O)N3CCC(OC)CC3)C2)C1=O (stereo not given)	-17.89
O=C(CCCc1ccc(Cl)cc1)N1CCN(C(=O)c2ccc[nH]2)CC1	-0.04512
Cc1cc(C)nc(C2(C)CCCN2CCO)n1 (stereo not given)	123.6
COCCCC1(CO)CCCN(CCOC)C1 (stereo not given)	5.578
CN(Cc1ccc(-n2cccn2)cc1)c1cc(N)nc(N)n1	-3.397
CN1CC(C(=O)NCCc2ccc(F)c(Br)c2)CC1=O (stereo not given)	95.91
Cn1ccnc1-c1nc(NC2CCCC2)ncc1-c1cccc(F)c1	77.55
CC(=O)c1ccc(NC(=O)NC(C)c2ccc3c(c2)CC(=O)N3)cc1 (stereo not given)	0.8032
COCCO[C@@H]1C[C@H]2CN(C(=O)c3cnccn3)CCN2C1	-15.94
CC(=O)N[C@@H]1CN(Cc2nccn2C)C[C@H]1c1ccc(C)cc1	-2.996
c1cc(CN2CCC(Cc3noc(C4CC4)n3)CC2)c2c(c1)OCO2	85.87
COCc1ncc(CN2CCN(C)C(=O)C2C)cn1 (stereo not given)	4.151
CSc1ccc(CNc2ccccc2CN2CCC(O)CC2)cc1	-4.512
COc1ccc(C)cc1CN(Cc1ncc(C)o1)C1CCN(C)C1 (stereo not given)	18.81
CCn1nc(C)c(S(=O)(=O)Nc2cccc(C(=O)O)c2C)c1C	-0.6024
CC(NCc1ccc(Cl)o1)c1nnc2n1CCCC2 (stereo not given)	-1.685
CN(CCc1ccncc1)Cc1nccn1Cc1ccccc1	0.009024
CNC(=O)C1Cn2ccnc2C2(CCN(C(=O)c3ccccn3)CC2)O1 (stereo not given)	-8.502
CC(=O)N1[C@H](Cn2cncn2)C[C@@H]2CN(Cc3ccncc3)CC[C@@H]21.O=C(O)C(F)(F)F.O=C(O)C(F)(F)F	-2.106
